Measurements from the supplement of paper PMC10849652.
About 7,900 targets were measured; listed, in parts, are those with a hit and a random draw of the rest. About 0.6% of all pairs of compound and target were hits.

Assays:
Assay in all cases: log2 fold change, soluble protein after heating vs DMSO (PISA); higher = thermal stabilisation; K562 cells, 10 uM, 30 min; active = over 0.2 and 3.5 SD of the protein, either way, in both replicates (recomputed)
erlotinib = compound: C#Cc1cccc(Nc2ncnc3cc(OCCOC)c(OCCOC)cc23)c1 [erlotinib]
Summary of the method: (§1)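 Quantification of soluble protein used TMTpro 16plex LC-MS/MS, with channel sums equalised. Samples were the supernatant after 21,000xg for 90 min of pooled aliquots from K562 cells (2×10^6 cells/mL) treated with 10 μM compound for 30 min, heated for 3 min over 48°C-58°C, and extracted in PBS with 0.5% NP-40 at 4°C. Values, from duplicates, describe thermal stability against control samples on a log2 fold-change scale.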

[1] = compound: C/C(=N\NC(=O)C1=CC(=CC=C1)S(=O)(=O)N2CCOCC2)/C3=C(C=CC(=C3)Cl)O
Summary of the method: as §1

[2] = compound: C1=CC(=C(C=C1Cl)C2=NC3=NC=CN=C3C(=N2)NC4=CC=NC=C4)F
Summary of the method: as §1

[3] = compound: C1=CC(=CC=C1C2=NC3=C(N2)C=C(C=C3)C(=O)N)OC4=CC=C(C=C4)Cl
Summary of the method: as §1

[4] = compound: C1=CC2=C(C=CC(=C2)/C=C\3/C(=O)NC(=NCC4=CC=CS4)S3)N=C1
Summary of the method: as §1

[5] = compound: C1=CC=C2C(=C1)C3=NNC4=CC=CC(=C43)C2=O
Summary of the method: as §1

[6] = compound: C1=CC2=NC=CN=C2C=C1/C=C/3\C(=O)NC(=O)S3
Summary of the method: as §1

[7] = compound: C1=CC=C(C=C1)C2=NC(=C(N2)C3=CC=NC=C3)C4=CC(=C(C=C4)Cl)O
Summary of the method: as §1

[8] = compound: C1CCN(C1)C(=O)NC2=CC=CC(=C2)NC3=NC=C(C(=N3)NCCC4=CN=CN4)Br
Summary of the method: as §1

[9] = compound: C1CN(CCC1(CC2=CC=C(C=C2)Cl)N)C3=NC=NC4=C3C=CN4
Summary of the method: as §1

Measured: log2 fold change

MAGED1 isoform 2 (UniProt Q9Y5V3)
Sequence of UniProt Q9Y5V3 (Q9Y5V3 whole entry, looked up): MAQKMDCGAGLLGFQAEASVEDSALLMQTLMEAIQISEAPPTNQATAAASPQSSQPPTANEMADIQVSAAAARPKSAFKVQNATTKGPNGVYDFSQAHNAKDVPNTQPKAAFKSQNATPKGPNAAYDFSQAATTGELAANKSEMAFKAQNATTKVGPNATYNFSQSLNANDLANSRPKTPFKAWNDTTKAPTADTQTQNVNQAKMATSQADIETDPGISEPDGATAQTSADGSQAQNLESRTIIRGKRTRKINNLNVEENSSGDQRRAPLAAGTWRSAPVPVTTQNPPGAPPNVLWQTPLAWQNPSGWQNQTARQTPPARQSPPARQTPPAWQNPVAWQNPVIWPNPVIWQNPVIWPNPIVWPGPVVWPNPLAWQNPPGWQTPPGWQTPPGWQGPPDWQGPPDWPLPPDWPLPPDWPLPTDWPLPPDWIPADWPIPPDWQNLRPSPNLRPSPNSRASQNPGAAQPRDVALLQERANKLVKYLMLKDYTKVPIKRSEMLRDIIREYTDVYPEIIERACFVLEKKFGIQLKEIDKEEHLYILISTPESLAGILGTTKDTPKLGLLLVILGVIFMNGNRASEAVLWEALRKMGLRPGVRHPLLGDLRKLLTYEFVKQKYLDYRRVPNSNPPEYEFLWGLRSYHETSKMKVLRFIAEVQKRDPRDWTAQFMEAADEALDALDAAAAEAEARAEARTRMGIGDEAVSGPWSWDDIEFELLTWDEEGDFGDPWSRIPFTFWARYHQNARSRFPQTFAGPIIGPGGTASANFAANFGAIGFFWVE
inactive: erlotinib 0.024 | [1] 0.044 | [2] -0.311 | [3] -0.059 | [4] -0.064 | [5] -0.012

MAGEA9 (UniProt P43362)
Sequence of UniProt P43362 (P43362 whole entry, looked up): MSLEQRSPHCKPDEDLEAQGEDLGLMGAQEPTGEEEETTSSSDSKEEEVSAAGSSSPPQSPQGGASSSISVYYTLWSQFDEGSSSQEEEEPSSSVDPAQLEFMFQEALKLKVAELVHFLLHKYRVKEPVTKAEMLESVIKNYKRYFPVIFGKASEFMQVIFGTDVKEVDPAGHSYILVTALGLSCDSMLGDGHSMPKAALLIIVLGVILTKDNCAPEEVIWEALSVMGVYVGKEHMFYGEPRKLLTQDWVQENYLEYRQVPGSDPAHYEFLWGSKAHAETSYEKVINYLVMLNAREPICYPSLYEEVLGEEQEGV
inactive: erlotinib 0.05 | [1] 0.032 | [2] 0.001 | [3] 0.076 | [4] -0.07 | [6] 0.074 | [7] -0.021 | [5] -0.058 | [8] -0.191 | [9] 0.018

LRBA (UniProt P50851)
Sequence of UniProt P50851 (P50851 whole entry, looked up): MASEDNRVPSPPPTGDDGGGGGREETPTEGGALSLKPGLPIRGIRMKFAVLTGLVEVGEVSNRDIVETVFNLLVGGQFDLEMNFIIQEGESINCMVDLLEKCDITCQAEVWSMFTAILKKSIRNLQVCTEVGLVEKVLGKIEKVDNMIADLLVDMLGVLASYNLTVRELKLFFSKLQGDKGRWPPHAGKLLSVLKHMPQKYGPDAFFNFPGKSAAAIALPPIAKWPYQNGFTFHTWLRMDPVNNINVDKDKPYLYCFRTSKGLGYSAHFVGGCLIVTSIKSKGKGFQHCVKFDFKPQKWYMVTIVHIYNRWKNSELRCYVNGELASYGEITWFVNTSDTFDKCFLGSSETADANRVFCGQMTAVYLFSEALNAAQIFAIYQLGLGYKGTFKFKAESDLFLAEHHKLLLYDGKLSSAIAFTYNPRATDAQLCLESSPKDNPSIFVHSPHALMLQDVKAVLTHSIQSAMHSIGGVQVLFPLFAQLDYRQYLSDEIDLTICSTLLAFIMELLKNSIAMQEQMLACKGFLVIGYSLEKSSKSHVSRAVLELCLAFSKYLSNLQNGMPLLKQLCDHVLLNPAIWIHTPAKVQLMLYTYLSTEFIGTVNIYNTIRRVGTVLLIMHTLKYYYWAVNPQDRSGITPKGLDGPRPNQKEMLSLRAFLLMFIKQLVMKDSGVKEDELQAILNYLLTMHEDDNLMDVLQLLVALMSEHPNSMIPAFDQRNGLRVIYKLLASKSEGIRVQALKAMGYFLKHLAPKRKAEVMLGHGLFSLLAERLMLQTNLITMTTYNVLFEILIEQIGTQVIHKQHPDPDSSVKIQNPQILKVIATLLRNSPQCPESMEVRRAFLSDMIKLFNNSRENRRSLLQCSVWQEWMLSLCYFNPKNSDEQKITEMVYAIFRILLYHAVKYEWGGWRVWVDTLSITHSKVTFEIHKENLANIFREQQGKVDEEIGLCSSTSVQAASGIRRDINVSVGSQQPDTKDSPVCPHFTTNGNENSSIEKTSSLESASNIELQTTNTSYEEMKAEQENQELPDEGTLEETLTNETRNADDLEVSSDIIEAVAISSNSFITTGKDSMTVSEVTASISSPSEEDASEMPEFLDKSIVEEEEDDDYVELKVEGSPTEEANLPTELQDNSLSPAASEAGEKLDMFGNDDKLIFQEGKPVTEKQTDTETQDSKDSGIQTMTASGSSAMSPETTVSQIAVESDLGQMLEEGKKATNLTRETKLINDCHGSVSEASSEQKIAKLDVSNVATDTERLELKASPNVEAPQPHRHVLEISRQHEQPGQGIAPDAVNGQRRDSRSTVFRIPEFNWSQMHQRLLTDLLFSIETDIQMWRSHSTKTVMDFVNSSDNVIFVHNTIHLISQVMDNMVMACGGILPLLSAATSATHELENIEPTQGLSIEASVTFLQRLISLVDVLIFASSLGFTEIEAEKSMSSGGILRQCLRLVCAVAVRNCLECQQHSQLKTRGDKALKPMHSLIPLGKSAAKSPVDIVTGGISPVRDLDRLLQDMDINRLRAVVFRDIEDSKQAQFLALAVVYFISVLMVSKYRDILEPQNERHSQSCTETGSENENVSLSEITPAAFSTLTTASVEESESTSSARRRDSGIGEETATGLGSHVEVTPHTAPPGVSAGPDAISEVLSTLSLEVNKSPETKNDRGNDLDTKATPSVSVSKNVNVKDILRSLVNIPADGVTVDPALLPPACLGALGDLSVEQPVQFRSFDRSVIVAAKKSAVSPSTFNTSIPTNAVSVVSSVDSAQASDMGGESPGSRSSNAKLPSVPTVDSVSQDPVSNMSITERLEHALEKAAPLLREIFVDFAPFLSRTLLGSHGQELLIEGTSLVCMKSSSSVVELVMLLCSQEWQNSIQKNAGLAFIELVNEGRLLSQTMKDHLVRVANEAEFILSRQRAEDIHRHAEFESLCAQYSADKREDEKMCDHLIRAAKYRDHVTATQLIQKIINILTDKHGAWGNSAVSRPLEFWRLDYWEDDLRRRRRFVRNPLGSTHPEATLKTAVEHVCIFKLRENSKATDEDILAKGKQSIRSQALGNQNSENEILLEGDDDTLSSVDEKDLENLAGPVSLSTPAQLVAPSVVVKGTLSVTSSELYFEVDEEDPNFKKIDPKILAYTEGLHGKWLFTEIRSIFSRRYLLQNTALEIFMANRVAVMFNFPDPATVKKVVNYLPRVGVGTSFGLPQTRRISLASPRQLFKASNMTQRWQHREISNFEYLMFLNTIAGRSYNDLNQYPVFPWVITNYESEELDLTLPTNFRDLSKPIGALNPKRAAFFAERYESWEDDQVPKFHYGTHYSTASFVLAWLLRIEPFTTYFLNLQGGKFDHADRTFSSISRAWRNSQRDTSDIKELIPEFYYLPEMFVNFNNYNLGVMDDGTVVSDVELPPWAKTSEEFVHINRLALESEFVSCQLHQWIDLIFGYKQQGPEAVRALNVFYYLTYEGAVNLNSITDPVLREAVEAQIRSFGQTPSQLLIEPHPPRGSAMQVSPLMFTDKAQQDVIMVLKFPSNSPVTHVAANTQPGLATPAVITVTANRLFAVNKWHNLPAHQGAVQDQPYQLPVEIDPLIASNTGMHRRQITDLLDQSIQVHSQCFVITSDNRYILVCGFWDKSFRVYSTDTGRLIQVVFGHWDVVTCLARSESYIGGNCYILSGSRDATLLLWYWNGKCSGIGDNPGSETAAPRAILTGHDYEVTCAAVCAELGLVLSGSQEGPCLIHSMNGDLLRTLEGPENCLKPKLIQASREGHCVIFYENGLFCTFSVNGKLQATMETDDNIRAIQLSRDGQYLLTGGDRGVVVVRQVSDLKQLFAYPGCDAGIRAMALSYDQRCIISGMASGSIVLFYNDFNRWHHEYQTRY
inactive: erlotinib 0.007 | [1] 0.024 | [2] 0.068 | [3] 0.002 | [4] 0.031 | [6] 0.051 | [7] 0.011 | [5] -0.002 | [8] 0.012 | [9] 0.015

MAP4K4 isoform 3 (UniProt O95819)
inactive: erlotinib -0.057 | [1] 0.058 | [2] -0.047 | [3] 0.021 | [4] 0 | [6] 0.034 | [7] -0.069 | [8] -0.031 | [9] -0.012
active: [5] -0.316

IP6K1 (UniProt Q92551)
inactive: erlotinib -0.054 | [1] 0.017 | [2] -0.24 | [3] 0 | [4] 0.25 | [6] -0.025 | [7] -0.088 | [5] 0.142 | [8] -0.083 | [9] 0.067

IPO7 (UniProt O95373)
inactive: erlotinib -0.015 | [1] 0.078 | [2] 0.034 | [3] -0.003 | [4] 0.01 | [6] 0.056 | [7] 0.026 | [5] -0.019 | [8] -0.004 | [9] -0.05

MIEN1 (UniProt Q9BRT3)
Sequence of UniProt Q9BRT3 (Q9BRT3 whole entry, looked up): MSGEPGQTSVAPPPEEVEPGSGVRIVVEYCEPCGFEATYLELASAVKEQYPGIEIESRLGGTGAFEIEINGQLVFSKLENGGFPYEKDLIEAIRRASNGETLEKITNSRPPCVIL
inactive: erlotinib 0.023 | [1] 0.048 | [2] 0.046 | [3] -0.02 | [4] 0.033 | [6] 0.099 | [7] 0.035 | [5] -0.065 | [8] 0.024 | [9] -0.076

MARCKS (UniProt P29966)
Sequence of UniProt P29966 (P29966 whole entry, looked up): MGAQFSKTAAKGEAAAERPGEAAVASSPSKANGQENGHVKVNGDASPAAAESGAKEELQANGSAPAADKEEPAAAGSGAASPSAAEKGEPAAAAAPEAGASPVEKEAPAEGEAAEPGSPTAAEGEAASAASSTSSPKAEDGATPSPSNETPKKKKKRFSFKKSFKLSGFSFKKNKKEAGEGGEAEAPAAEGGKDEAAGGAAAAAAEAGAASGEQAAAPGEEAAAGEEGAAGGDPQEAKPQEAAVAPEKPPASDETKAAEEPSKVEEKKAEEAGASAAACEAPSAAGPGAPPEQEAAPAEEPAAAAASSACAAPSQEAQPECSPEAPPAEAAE
inactive: erlotinib -0.033 | [1] -0.032 | [2] 0.061 | [3] 0.045 | [4] -0.026 | [6] 0.048 | [7] 0.119 | [5] 0.025 | [8] 0.01 | [9] 0.118

LTN1 isoform 3 (UniProt O94822)
inactive: erlotinib 0.026 | [1] 0.114 | [2] -0.021 | [3] -0.02 | [4] 0.032 | [6] -0.021 | [7] -0.027 | [5] -0.056 | [8] -0.027 | [9] -0.031

ITPRIP (UniProt Q8IWB1)
inactive: erlotinib 0.012 | [1] -0.086 | [2] 0.052 | [3] 0.034 | [4] -0.05 | [6] 0.01 | [7] -0.085 | [5] -0.094 | [8] -0.02 | [9] 0.012

KIF11 (UniProt P52732)
inactive: erlotinib 0.042 | [1] 0.032 | [2] -0.106 | [3] -0.058 | [4] 0.038 | [6] 0.012 | [7] -0.168 | [5] 0.011 | [8] -0.017 | [9] -0.158

LARP7 isoform 3 (UniProt Q4G0J3)
Sequence of UniProt Q4G0J3 (Q4G0J3 whole entry, looked up): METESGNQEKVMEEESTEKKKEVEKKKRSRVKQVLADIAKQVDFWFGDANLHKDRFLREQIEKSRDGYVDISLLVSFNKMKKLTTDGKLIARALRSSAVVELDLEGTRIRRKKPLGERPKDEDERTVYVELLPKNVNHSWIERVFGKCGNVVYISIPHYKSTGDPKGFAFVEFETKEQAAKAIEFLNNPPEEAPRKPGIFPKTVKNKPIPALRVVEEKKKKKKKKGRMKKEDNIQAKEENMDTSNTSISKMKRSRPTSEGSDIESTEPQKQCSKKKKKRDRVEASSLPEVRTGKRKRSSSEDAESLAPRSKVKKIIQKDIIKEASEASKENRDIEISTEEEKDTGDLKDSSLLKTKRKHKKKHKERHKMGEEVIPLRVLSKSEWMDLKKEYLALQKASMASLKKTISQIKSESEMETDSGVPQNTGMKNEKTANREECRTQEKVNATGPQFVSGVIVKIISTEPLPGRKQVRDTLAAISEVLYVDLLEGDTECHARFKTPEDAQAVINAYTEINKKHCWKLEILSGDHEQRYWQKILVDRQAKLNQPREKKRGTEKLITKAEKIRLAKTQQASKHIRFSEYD
inactive: erlotinib 0.01 | [1] 0.119 | [2] 0.022 | [3] 0.034 | [4] 0.06 | [6] 0.023 | [7] 0.025 | [5] -0.055 | [8] -0.052 | [9] 0.045
